In PubChem BioAssay (EPA / NIEHS) one finds outcome and AC50 data, which are given here for 22 compounds.

The source made the active and inactive calls. The calls were made as follows: active = hit-call score of the fitted dose curve at least 0.9, where 1 is the maximum; inactive = score below 0.9.

Read-out in experiment [1]: Human Leukocyte Antigen - DR isotype (HLADR), HLA-DRA (gene 3122)
Description: BSK_BE3C_HLADR: BioMAP Diversity Plus: BE3C Assay for Human Leukocyte Antigen - DR isotype (HLADR) Biomarker Activity (AID 2283032). The following applies: primary human bronchial epithelial cells; actives raise or lower the signal. The method, boiled down:
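Chemicals are dosed onto BE3C bronchial epithelial cultures of human origin and left 24 h. HLA-DR is then measured by ELISA, and the endpoint is fitted in both directions using DMSO as the activity baseline.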

Read-out in experiment [2]: Interferon-gamma inducible Protein 10 (IP10), CXCL10 (gene 3627)
Description: BSK_BE3C_IP10: BioMAP Diversity Plus: BE3C Assay for Interferon-gamma inducible Protein 10 (IP10) Biomarker Activity (AID 2283034). The following applies: primary human bronchial epithelial cells; actives raise or lower the signal. The method, boiled down: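 IP-10 quantified by ELISA serves as the endpoint. Cells: primary human bronchial epithelium, read 24 h after compound addition. Activity is derived by bidirectional fitting with DMSO as negative control.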

Read-out in experiment [3]: Monokine induced gamma interferon (MIG), CXCL9 (gene 4283)
Description: BSK_BE3C_MIG: BioMAP Diversity Plus: BE3C Assay for Monokine induced gamma interferon (MIG) Biomarker Activity (AID 2283035).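 As to outcome: MIG protein measured by ELISA in BE3C cultures after 24 h of dosing.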 The conditions noted are these: primary human bronchial epithelial cells; actives raise or lower the signal. The method, boiled down:
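Dose cells (human primary bronchial epithelial), incubate 24 h, quantify MIG by ELISA, then fit concentration–response in both directions relative to DMSO control.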

Read-out in experiment [4]: Transforming growth factor beta 1 (TGFb1), TGFB1 (gene 7040)
The experiment in a line: BSK_BE3C_TGFb1: BioMAP Diversity Plus: BE3C Assay for Transforming growth factor beta 1 (TGFb1) Biomarker Activity (AID 2283036;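 as to outcome: TGF-b1 protein level measured by ELISA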). The conditions noted are these: primary human bronchial epithelial cells; actives raise or lower the signal. The method, boiled down: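 Bronchial epithelial primary cells are treated with test chemical, then TGF-b1 is quantified by ELISA after 24 hours. Values derive from bidirectional fitting against DMSO, with cytotoxicity checked by SRB staining in parallel cultures.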

Read-out in experiment [5]: Plasminogen activator inhibitor-1 (PAI1), SERPINE1 (gene 5054)
The experiment in a line: BSK_BE3C_PAI1: BioMAP Diversity Plus: BE3C Assay for Plasminogen activator inhibitor-1 (PAI1) Biomarker Activity (AID 2283037). The following applies: primary human bronchial epithelial cells; actives raise or lower the signal. The method, boiled down:
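Values derive from bidirectional fitting against DMSO baseline of PAI-1 levels, measured by ELISA in human bronchial epithelial cells 24 h after compound addition.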

Read-out in experiment [6]: urokinase plasminogen activator (uPA), PLAU (gene 5328)
The experiment in a line: BSK_BE3C_uPA: BioMAP Diversity Plus: BE3C Assay for urokinase plasminogen activator (uPA) Biomarker Activity (AID 2283038).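 As to outcome: uPA protein level quantified by ELISA in cell cultures; uPA read one day after compound addition.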 The conditions noted are these: primary human bronchial epithelial cells; actives raise or lower the signal. The method, boiled down:
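Human primary bronchial epithelial cells were exposed to chemical for 24 h, then uPA levels were measured by ELISA. Responses were fitted bidirectionally against DMSO as negative control and baseline. Parallel SRB staining of total protein gauged overt cytotoxicity.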

Read-out in experiment [7]: Urokinase-type plasminogen activator receptor (uPAR), PLAUR (gene 5329)
Description: BSK_BE3C_uPAR: BioMAP Diversity Plus: BE3C Assay for Urokinase-type plasminogen activator receptor (uPAR) Biomarker Activity (AID 2283039).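 As to outcome: cells exposed to compound for one day before measurement.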 The conditions noted are these: primary human bronchial epithelial cells; actives raise or lower the signal. The method in brief:
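Steps: dose human primary bronchial epithelial cells, incubate 24 h, measure uPAR by ELISA, then fit gain- or loss-of-signal response bidirectionally relative to DMSO.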

Read-out in experiment [8]: Interleukin-6 (IL6), IL6 (gene 3569)
Description: BSK_CASM3C_IL6: BioMAP Diversity Plus: CASM3C Assay for Interleukin-6 (IL6) Biomarker Activity for (AID 2283040). The following applies: primary human coronary artery smooth muscle cells; actives raise or lower the signal.

Read-out in experiment [9]: Tissue plasminogen activator (tPA), PLAT (gene 5327)
Description: BSK_BE3C_tPA: BioMAP Diversity Plus: BE3C Assay for Tissue plasminogen activator (tPA) Biomarker Activity (AID 2283041).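 As to outcome: tPA level quantified by ELISA one day after compound addition.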 The following applies: primary human bronchial epithelial cells; actives raise or lower the signal. The method in brief:
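Gain- or loss-of-signal in tPA, measured by ELISA, derived by bidirectional fitting against DMSO. Cells: human primary bronchial epithelial; read at 24 h after chemical dosing.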

For `CC(C)(C)C(O)(CCc1ccc(Cl)cc1)Cn1cncn1` (stereo not drawn), the outcome in experiment [1], in experiment [2], in experiment [3], in experiment [4], in [5] and in experiment [6] was inactive. The outcome in [7], in [8] and in experiment [9] was inactive.

As to `[As]#[In]`, the outcome in experiment [1], in experiment [2], in experiment [3], in [4], in [5] and in experiment [6] was inactive. Further, the result in experiment [7], in [8] and in experiment [9] was inactive.

`Cc1ccc(N)c(N)c1`: the outcome in experiment [1], in [2], in experiment [3], in experiment [4], in [5] and in experiment [6] was inactive. Besides, the outcome in [7], in experiment [8] and in experiment [9] was inactive.

For `CCCCOC(=O)c1ccccc1C(=O)OCc1ccccc1`, the outcome in experiment [1], in experiment [2], in [3], in [4], in [5] and in [6] was inactive. The result in experiment [7], in experiment [8] and in experiment [9] was inactive.

By AC50 is commonly meant the midpoint of the concentration-response curve, whichever way the signal moves. In the case of `Clc1ccc(C(c2ccc(Cl)cc2)C(Cl)Cl)cc1`, the AC50 in experiment [1] was 30.5 µM (active); in [2] it was 32.2 µM (active); in [4], 34.6 µM (active); in [5], 34.4 µM (active). Besides, the outcome in [3], in experiment [6], in experiment [7], in experiment [8] and in experiment [9] was inactive.

With `Nc1ccc([N+](=O)[O-])cc1`, the result in experiment [1], in experiment [2], in [3], in [4], in experiment [5] and in experiment [6] was inactive. Moreover, the outcome in experiment [7], in [8] and in [9] was inactive.

On to `Nc1cc(Cl)cc(C(=O)O)c1Cl`, for which the outcome in experiment [1], in experiment [2], in [3], in [4], in [5] and in [6] was inactive. The result in [7], in experiment [8] and in experiment [9] was inactive.

For the compound `CCOc1cccc(C2(N3CCN(c4ccccc4)CC3)CCC(C)CC2)c1` (stereo not drawn), the result in experiment [1], in [2], in [3], in experiment [4], in [5] and in experiment [6] was inactive. The outcome in [7], in experiment [8] and in experiment [9] was inactive.

In the case of `C[C@]12C=CC3=C4CCC(=O)C=C4CC[C@H]3[C@@H]1CC[C@@H]2O`, the outcome in experiment [1], in experiment [3], in experiment [4], in [5], in experiment [6] and in experiment [7] was inactive. Moreover, the AC50 in [2] was 29.2 µM (active); in [8], 13 µM (active); in experiment [9] it was 3.97 µM (active).

Take `CCN(CC)CCO`: the result in [1], in experiment [2], in experiment [3], in [4], in experiment [5] and in [6] was inactive. Besides, the result in experiment [7], in experiment [8] and in [9] was inactive.

For the compound `[Cl-].[Cl-].[Hg+2]`, the AC50 in experiment [1] was 30.2 µM (active); in [2] it was 34.9 µM (active); in experiment [3], 36.5 µM (active); in experiment [4], 30.9 µM (active); in experiment [5], 30.9 µM (active); in [6], 31.6 µM (active). Also, the AC50 in experiment [7] is 31.5 µM (active); in experiment [8], 31.9 µM (active); in experiment [9] it was 31.8 µM (active).

In the case of `O=C(N[C@H](c1ccccc1)[C@@H]1CN2CCC1CC2)c1c(Cl)ccc(C(F)(F)F)c1Cl`, the AC50 in experiment [1] is 39.7 µM (active); in experiment [2], 21.9 µM (active); in experiment [3], 49 µM (active); in experiment [4], 19.4 µM (active); in experiment [5] it was 29.7 µM (active); in experiment [6] it was 22.4 µM (active). Besides, the values for the AC50 in experiment [7] and in experiment [9] were 34.5 µM (active) and 29.7 µM (active), respectively. Also, in [8], the result was inactive.

With `CCCCCCCCn1sccc1=O`, the AC50 in experiment [1] was 7.16 µM (active); in experiment [2], 9.14 µM (active); in [3], 13.6 µM (active); in [4], 5.55 µM (active); in [5], 7.33 µM (active); in experiment [6], 9.51 µM (active). The AC50 in experiment [7] was 12.9 µM (active); in experiment [8], 28.3 µM (active); in [9], 6.84 µM (active).

Regarding `O=[N+]([O-])C(Br)(CO)CO`, the outcome in experiment [1], in [2], in [3], in experiment [4], in [5] and in [7] was inactive. The outcome in [8] and in experiment [9] was inactive. Besides, the AC50 in experiment [6] was 4.02 µM (active).

Turning to `CS(=O)(=O)NC(=O)c1cc(Oc2ccc(C(F)(F)F)cc2Cl)ccc1[N+](=O)[O-]`, the result in experiment [1], in experiment [2], in experiment [3], in experiment [4], in experiment [5] and in experiment [6] was inactive. In addition, the outcome in [7], in [8] and in experiment [9] was inactive.

For `O=[N+]([O-])c1ccc(Oc2ccc(Cl)cc2Cl)cc1`, in experiment [1], the AC50 was 20 µM (active). Further, the result in experiment [2], in experiment [3], in experiment [4], in experiment [5], in experiment [6] and in [7] was inactive. Besides, the result in experiment [8] and in experiment [9] was inactive.

As for `CN(C)C(=O)Nc1ccc(Cl)cc1`, the result in experiment [1], in experiment [2], in experiment [3], in experiment [4], in experiment [5] and in experiment [6] was inactive. In addition, the result in [7], in [8] and in experiment [9] was inactive.

For the compound `ClCCOCCCl`, the result in [1], in experiment [2], in [3], in experiment [4], in [5] and in experiment [6] was inactive. The result in [7], in experiment [8] and in experiment [9] was inactive.

`CCN(CC)N=O`: the result in experiment [1], in experiment [2], in experiment [3], in experiment [4], in [5] and in experiment [6] was inactive. In addition, the result in experiment [7], in experiment [8] and in experiment [9] was inactive.

`CCCCC(CC)COC(=O)c1ccc(C(=O)OCC(CC)CCCC)c(C(=O)OCC(CC)CCCC)c1` (stereo not drawn): the outcome in [1], in experiment [2], in experiment [3], in [4], in experiment [5] and in experiment [6] was inactive. The result in [7], in [8] and in experiment [9] was inactive.

Consider `CN(C)c1ccccc1`, for which the outcome in experiment [1], in experiment [2], in experiment [3], in experiment [4], in experiment [5] and in [6] was inactive. The outcome in experiment [7], in experiment [8] and in experiment [9] was inactive.

Turning to `O=C(O)C1C2CCC(O2)C1C(=O)O` (stereo not drawn), the outcome in [1], in experiment [2], in experiment [3], in experiment [5], in experiment [6] and in experiment [7] was inactive. Further, in [8], the outcome was inactive. Besides, the AC50 in [4] and in experiment [9] was 18.6 µM (active) throughout.
